Test [1] can be described thus: stimulators of insulin release from INS-1E, primary screen, cell-based, 5 mM glucose, NPC library (AID 1117329;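 active = compound raises insulin release from rat beta cells at 5 mM glucose, no numeric limit stated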). Conditions: rat INS-1E insulin secretion, at 10 µM, hits give high values.
The nature of test [2]: growth inhibition of GSK3B-pretreated HCT116 cells – cell-based, CellTiter-Glo, 0.2 to 20 µM (AID 1117336). Conditions: HCT116 viability after GSK3B inhibitor, at 20 µM, hits give high values. For orientation: Cellular ATP, detected with luciferase, serves as a proxy for viable cell number.
The nature of test [3]: inhibition of endothelial tube formation, primary screen, imaging, VEGF stimulated, CD31 staining, tube area, NPC library (AID 1117340;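 active = compound that reduces growth-factor-driven endothelial tube area in a mixed cell culture, no cutoff stated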). Conditions: VEGF-stimulated ADSC/ECFC co-culture, at 10 µM, hits give high values.
A short description of test [4]: GLP1 release stimulators, primary, NCI-H716, NPC library (AID 1117341;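 active = compound raises GLP1 secretion from the human gut endocrine cells, with no numeric limit stated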). The following applies: NCI-H716 cells, at 10 µM, hits give high values.
A short description of test [5]: HCT116 colon cancer cell growth inhibition, primary screen, CellTiter-Glo luminescence, NPC library (AID 1117342;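 active = compounds that lower survival of HCT116 colon cancer cells in the luminescence readout, no numeric limit stated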). Conditions: at 20 µM (top of the series).
A short description of test [6]: reduced SW480 viability measured with CellTiter-Glo, NPC library, primary (AID 1117343;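 active = compounds that lower viability of the colon cancer cells in the luminescence readout, with no numeric limit stated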). Conditions: CellTiter-Glo luminescence; at 20 µM (top of the series).
Test [7] is described as follows: NPC library primary testing for decreased DLD-1 cell viability via CellTiter-Glo (AID 1117346;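 active = compounds that lower survival of DLD-1 colon cancer cells in the luminescence readout, no cutoff given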). The following applies: DLD-1 viability, CellTiter-Glo luminescence; at 20 µM (top of the series).
Test [8] concerns the target 6-phosphogluconate dehydrogenase, decarboxylating (Homo sapiens) (UniProt P52209). The test can be described thus: inhibition of human phosphogluconate dehydrogenase – biochemical, recombinant enzyme, NADPH absorbance, primary screen (AID 1159550;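 active = at least 20% inhibition of 6-phosphogluconate dehydrogenase activity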). Conditions: recombinant 6PGD, NADPH absorbance 341 nm; at 10 µM; hits give high values.

Results on 13 compounds are retold here after PubChem BioAssay.

Values without a mark were called inactive. Calls of active or inactive are those of the source.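 Rule for the calls, unless noted: active = compounds lowering colon cancer cell viability after pretreatment blocking the GSK3B kinase; inactive = the rest.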

Chain of 6-phosphogluconate dehydrogenase, decarboxylating (Homo sapiens) (P52209 whole entry, looked up): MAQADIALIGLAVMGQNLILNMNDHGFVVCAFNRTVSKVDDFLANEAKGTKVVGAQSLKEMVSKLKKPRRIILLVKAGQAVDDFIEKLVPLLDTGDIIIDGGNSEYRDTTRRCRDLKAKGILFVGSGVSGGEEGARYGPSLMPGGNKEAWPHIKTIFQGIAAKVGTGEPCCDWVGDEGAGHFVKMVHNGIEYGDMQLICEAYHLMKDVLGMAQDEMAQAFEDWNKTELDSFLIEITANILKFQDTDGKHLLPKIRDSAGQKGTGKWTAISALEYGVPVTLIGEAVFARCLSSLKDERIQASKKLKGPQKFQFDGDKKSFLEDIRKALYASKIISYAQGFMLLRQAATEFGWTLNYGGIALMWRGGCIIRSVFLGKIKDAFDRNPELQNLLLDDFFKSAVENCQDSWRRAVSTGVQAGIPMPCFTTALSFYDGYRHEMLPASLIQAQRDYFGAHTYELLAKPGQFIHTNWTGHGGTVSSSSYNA

Regarding `Cc1cc2nc3c(=O)[nH]c(=O)nc-3n(C[C@H](O)[C@H](O)[C@H](O)CO)c2cc1C`, the insulin secretion stimulation in test [1] is 0.9%. The viability decrease in test [2] was -45.7%. The tube area decrease in test [3] was 36.1%. Moreover, the GLP1 secretion stimulation in test [4] is -0.4%. Further, the inhibition of viability in test [5] was 0.1%. For the same compound, the viability decrease (inhibition) was 11.1% in test [6] and -5.4% in test [7]. For the same compound, in test [8], the inhibition was -2.13%.
Consider `CCOC(N)=O`, for which, in test [1], the insulin secretion stimulation was 0.8%. The viability decrease in test [2] is -12.6%. The tube area decrease in test [3] is 14.2%. For the same compound, the GLP1 secretion stimulation in test [4] was -2.3%. The inhibition of viability in test [5] is 3.77%. Further, the viability decrease (inhibition) was 5.1% in test [6] and -11.6% in test [7]. Further, the inhibition in test [8] is -22.6%.
Turning to `Cc1cc2cc3c(C)cc(=O)oc3c(C)c2o1`, the insulin secretion stimulation in test [1] is -0.7%. The viability decrease in test [2] was -8.2%. Besides, in test [3], the tube area decrease is 1.6%. Further, in test [4], the GLP1 secretion stimulation is 0.5%. The inhibition of viability in test [5] is 19.9%. The values for the viability decrease (inhibition) in test [6] and in test [7] were 35.5% and -2.3%, respectively. The inhibition in test [8] was -18.4%.
For `CC(=O)OC(C)C[N+](C)(C)C` (centres undefined), the insulin secretion stimulation in test [1] is -0.3%. Further, in test [2], the viability decrease was -1.9%. For the same compound, the tube area decrease in test [3] was 4.4%. For the same compound, in test [4], the GLP1 secretion stimulation was 5.7% (active). Moreover, the inhibition of viability in test [5] is -6.13%. The viability decrease (inhibition) in test [6] is -21.3%; in test [7], -8.2%. The inhibition in test [8] is 19.2%.
Regarding `O=C1O[C@H](CO)[C@@H](O)[C@H](O)[C@H]1O`, the insulin secretion stimulation in test [1] was 1.8%. Moreover, the viability decrease in test [2] was -0.7%. In addition, the tube area decrease in test [3] was -3.8%. Also, in test [4], the GLP1 secretion stimulation was -2.6%. Moreover, the inhibition of viability in test [5] was 14.6%. Besides, the viability decrease (inhibition) in test [6] was 31.1%; in test [7], 20%. In addition, in test [8], the inhibition is -9.11%.
As for `O=c1c(-c2ccc(O)cc2)coc2cc(O)cc(O)c12`, the insulin secretion stimulation in test [1] is 0.8%. The viability decrease in test [2] was 36.1%. The tube area decrease in test [3] was 54.6% (active). Besides, the GLP1 secretion stimulation in test [4] is 7%. Moreover, in test [5], the inhibition of viability is -0.9%. Further, the results for the viability decrease (inhibition) in test [6] and in test [7] were 94.1% (active) and 8.45%, respectively. Further, the inhibition in test [8] is 3.56%.
For the compound `CN1C(C)(C)CCCC1(C)C`, in test [1], the insulin secretion stimulation is 0.8%. In addition, in test [2], the viability decrease is 23.2%. Moreover, the tube area decrease in test [3] is 2.5%. In test [4], the GLP1 secretion stimulation is -2.3%. Besides, the inhibition of viability in test [5] is -1.5%. Further, the viability decrease (inhibition) is -25.5% in test [6] and -10.7% in test [7]. In addition, the inhibition in test [8] was 2.01%.
On to `NC(=O)NO`, for which the insulin secretion stimulation in test [1] is 0%. In test [2], the viability decrease is 48.8%. In test [3], the tube area decrease was 4.9%. Also, the GLP1 secretion stimulation in test [4] was -2%. In addition, the inhibition of viability in test [5] is 23.9%. For the same compound, the viability decrease (inhibition) in test [6] was 8.5%; in test [7], -7.1%. The inhibition in test [8] is -7.1%.
Consider `O=C(CCBr)N1CCN(C(=O)CCBr)CC1`, for which, in test [1], the insulin secretion stimulation is -2.1%. Also, the viability decrease in test [2] is 56.1% (active). The tube area decrease in test [3] was 60.5% (active). In addition, the GLP1 secretion stimulation in test [4] is -4.4%. Also, the inhibition of viability in test [5] is -0.5%. The results for the viability decrease (inhibition) in test [6] and in test [7] were 3.9% and -14%, respectively. For the same compound, in test [8], the inhibition is -1.69%.
On to `NCCS`, for which the insulin secretion stimulation in test [1] was 2.9%. The viability decrease in test [2] is -8.4%. Besides, the tube area decrease in test [3] was -3.5%. Besides, the GLP1 secretion stimulation in test [4] is -3.8%. Also, the inhibition of viability in test [5] is 2.53%. Besides, the viability decrease (inhibition) in test [6] is -332%; in test [7], -14.1%. Further, in test [8], the inhibition was -14%.
Turning to `CCCCC1(COC(=O)CCC(=O)O)C(=O)N(c2ccccc2)N(c2ccccc2)C1=O`, the insulin secretion stimulation in test [1] was 2.3%. In addition, the viability decrease in test [2] was 10.8%. The tube area decrease in test [3] was -1.7%. The GLP1 secretion stimulation in test [4] was -1.7%. In addition, in test [5], the inhibition of viability is 0.4%. Also, the viability decrease (inhibition) was -17.1% in test [6] and 9.4% in test [7]. Further, in test [8], the inhibition is -3.37%.
For the compound `O=C(NC(Cc1cc(=O)[nH]c2ccccc12)C(=O)O)c1ccc(Cl)cc1` (centres undefined), the insulin secretion stimulation in test [1] is 2.6%. Besides, the viability decrease in test [2] was -6.2%. Moreover, the tube area decrease in test [3] was 19.9%. In test [4], the GLP1 secretion stimulation was -0.3%. Besides, the inhibition of viability in test [5] is 3.17%. Further, the viability decrease (inhibition) in test [6] was 22.7%; in test [7], -11.3%. Besides, in test [8], the inhibition is 4.66%.
In the case of `CN(C)CCc1c[nH]c2ccc(CS(=O)(=O)N3CCCC3)cc12`, the insulin secretion stimulation in test [1] was 2.7%. The viability decrease in test [2] was -11%. The tube area decrease in test [3] was 8.7%. Besides, in test [4], the GLP1 secretion stimulation was 1.2%. For the same compound, the inhibition of viability in test [5] was 1.33%. The results for the viability decrease (inhibition) in test [6] and in test [7] were 28.9% and -7.1%, respectively. Further, in test [8], the inhibition was -1.67%.

The term inhibition denotes the change of the read-out against control, counted positive when it falls.
